From PubChem BioAssay AID875 (National Center for Advancing Translational Sciences (NCATS), 2007)
The campaign covered roughly 75,000 compounds. About 35 (0.05%) were called active. Shown is part of a subset that was picked to be rich in actives. Values without a mark were called inactive. Calls come from the whole dose curve; as a rule, active = well fitted inhibition curve with a large enough effect; inconclusive = small, poorly fitted or top-dose-only effect; inactive = no such curve, though single readings can be large or run the other way.

Each compound was assayed against Breast cancer type 1 susceptibility protein (Homo sapiens) (UniProt P38398) (assay: qHTS Assay for Inhibitors of BRCT-Phosphoprotein Interaction (Green Fluorophore)). Settings: BRCA1 BRCT-phosphopeptide binding, green fluorescence polarization; series mostly up to 76.9 µM; activity change, negative = inhibition: at the top concentration.
Method: NIH Molecular Libraries Screening Centers Network [MLSCN]
NIH Chemical Genomics Center [NCGC]
PI Name: Natarajan, Amarnath; University of Texas
A complex of BRCT (C-terminal portion of BRCA1, MW ~35 kDa, His-tagged) and fluorescently labeled pBACH1 phosphorylated 10 aa peptide fragment of BACH1, a helicase implicated in DNA repair, is incubated with library members. Inhibitors of BRCT-pBACH1 binding are detected by a decrease in the fluorescence polarization (FP) of the fluorophore. In order to minimize the effect of fluorescence artifacts and to increase the overall robustness of the screen, the compound library members were incubated in separate reactions with fluorescein labeled probe-protein complexes. Protein and labeled probes were supplied by Dr. Amarnath Natarajan, Department of Pharmacology and Toxicology, University of Texas Medical Branch Galveston, TX.
Assay Buffer: 16mM Na2HPO4, 4 mM NaH2PO4, 150 mM NaCl, 1 mM EDTA, 1 mM DTT, 0.02% NaN3, and 0.01% Tween 20 at pH 7.3.
100 nM labeled decapeptide/250 nM protein in columns 1, 2, 5 - 48. Titration of unlabeled decapeptide control (from 10 mM, then 1:2 dilution in duplicate) pin-transferred to column 2, rows 1 to 16. Column 1 is neutral.
Three uL of reagents were dispensed to 1536-well Greiner black solid-bottom plates. Compounds and controls (23 nL) were transferred
via Kalypsys PinTool. The plates were incubated for 12 min at room temperature, and then read on ViewLux (Perkin-Elmer) High throughput CCD imager using FITC for the fluorescein-labeled decapeptide probe polarization filter sets. During dispense, reagent bottles were kept submerged into 4 deg C water bath and all liquid lines were covered with aluminum foil to minimize probe and protein degradation. All screening operations were performed on a Kalypsys robotic system (Kalypsys, Inc., San Diego, CA) containing one RX-130 and two RX-90 anthropomorphic robotic arms. The timing and order of assay plates passing through the screening system were adjusted such that each compound library plate was assayed against the fluorescein- and rhodamine-labeled assay systems at immediately adjacent time points.
Potency is the fitted concentration of half-maximal effect.

Chain of Breast cancer type 1 susceptibility protein (Homo sapiens) (P38398 whole entry, looked up): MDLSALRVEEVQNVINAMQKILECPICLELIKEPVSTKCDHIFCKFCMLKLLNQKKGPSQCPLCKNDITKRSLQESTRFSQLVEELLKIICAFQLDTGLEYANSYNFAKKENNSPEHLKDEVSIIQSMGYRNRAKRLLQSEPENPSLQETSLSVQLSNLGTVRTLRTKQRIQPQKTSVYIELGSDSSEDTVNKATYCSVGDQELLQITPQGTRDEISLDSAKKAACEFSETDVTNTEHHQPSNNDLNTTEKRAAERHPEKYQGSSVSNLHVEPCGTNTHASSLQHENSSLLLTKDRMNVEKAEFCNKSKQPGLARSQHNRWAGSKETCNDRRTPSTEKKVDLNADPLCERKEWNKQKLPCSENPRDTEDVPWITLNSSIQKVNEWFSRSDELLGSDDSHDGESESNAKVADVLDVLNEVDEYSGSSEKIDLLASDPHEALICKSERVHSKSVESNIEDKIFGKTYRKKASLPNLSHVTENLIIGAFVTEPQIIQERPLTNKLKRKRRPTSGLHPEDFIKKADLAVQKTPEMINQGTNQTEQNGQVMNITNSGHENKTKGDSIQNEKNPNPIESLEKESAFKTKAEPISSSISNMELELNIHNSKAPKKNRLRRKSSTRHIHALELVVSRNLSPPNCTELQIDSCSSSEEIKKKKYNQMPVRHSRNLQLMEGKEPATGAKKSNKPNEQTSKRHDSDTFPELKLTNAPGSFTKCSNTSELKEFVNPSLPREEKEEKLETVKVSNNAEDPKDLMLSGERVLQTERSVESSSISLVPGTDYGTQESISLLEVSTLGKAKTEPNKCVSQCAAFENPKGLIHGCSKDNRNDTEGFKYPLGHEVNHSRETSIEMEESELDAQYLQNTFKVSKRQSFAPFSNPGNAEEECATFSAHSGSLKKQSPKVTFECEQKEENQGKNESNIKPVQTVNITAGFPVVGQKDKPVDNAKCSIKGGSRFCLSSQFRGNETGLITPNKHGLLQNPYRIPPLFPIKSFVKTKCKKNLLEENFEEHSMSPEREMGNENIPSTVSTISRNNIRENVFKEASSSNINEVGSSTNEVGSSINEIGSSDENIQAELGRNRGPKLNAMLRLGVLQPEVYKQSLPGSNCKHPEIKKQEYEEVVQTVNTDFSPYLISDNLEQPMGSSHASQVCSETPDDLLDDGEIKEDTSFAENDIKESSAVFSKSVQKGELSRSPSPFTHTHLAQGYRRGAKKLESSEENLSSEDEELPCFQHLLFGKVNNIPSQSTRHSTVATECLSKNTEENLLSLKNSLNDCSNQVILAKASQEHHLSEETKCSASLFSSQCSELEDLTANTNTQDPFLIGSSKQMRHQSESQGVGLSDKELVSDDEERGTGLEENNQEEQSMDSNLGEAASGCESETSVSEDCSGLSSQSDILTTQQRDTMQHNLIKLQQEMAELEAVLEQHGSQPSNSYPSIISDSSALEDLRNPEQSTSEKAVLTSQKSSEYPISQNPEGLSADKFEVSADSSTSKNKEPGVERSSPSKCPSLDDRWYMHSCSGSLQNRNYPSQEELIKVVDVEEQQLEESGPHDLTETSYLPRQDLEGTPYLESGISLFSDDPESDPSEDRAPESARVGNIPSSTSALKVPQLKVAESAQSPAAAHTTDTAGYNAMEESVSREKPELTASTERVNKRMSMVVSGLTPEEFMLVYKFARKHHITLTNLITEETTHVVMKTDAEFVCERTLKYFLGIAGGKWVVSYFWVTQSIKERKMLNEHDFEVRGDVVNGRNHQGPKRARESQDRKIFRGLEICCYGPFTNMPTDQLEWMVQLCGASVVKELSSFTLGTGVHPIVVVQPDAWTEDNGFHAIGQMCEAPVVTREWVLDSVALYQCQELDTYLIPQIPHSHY

SMILES | activity change, negative = inhibition | Potency
CCn1c(CNC(=O)c2ccc(OC)c(OC)c2)nnc1SCC(=O)Nc1ccccc1 | -1.99% | –
Cc1cc(/C=N/n2cnnc2)c(C)n1-c1cccc(C(=O)O)c1 | -0.794% | –
CCOC(=O)c1cc2n(c1N)-c1ccccc1C2=O | – | 15.8 µM (active)
C=CCn1c(COc2ccccc2C)nnc1SCC(=O)O | -0.75% | –
Cc1ccc(S(=O)(=O)c2c(N)n(C)c3nc4ccccc4nc23)cc1 | 3.01% | –
CCCOc1cccc(C(=O)Nc2nnn(CCC)n2)c1 | -2.09% | –
CCC1=C(OC(=O)N(CC)CC)N2C(=O)OC(=NCC3CC3)[C@]2(C)[C@H]2C1=CC[C@H]1C(=O)N(CC(=O)OC)C(=O)[C@H]12 | -1.73% | –
Cc1ccc(NC(=O)CN2CCC3(O)CCCCC3C2c2ccc3c(c2)OCO3)c(C)c1 (configuration not stated) | -4.21% | –
O=C(c1cc(C(F)(F)F)cc(C(F)(F)F)c1)N1CCC2(CCCN(Cc3ccncc3)C2)CC1 | -0.118% | –
COc1ccc2c(=O)cc(-c3ccccc3)oc2c1O | -2.2% | –
COc1ccc(-c2nc3cnc(OC)nc3n(Cc3ccc(F)cc3)c2=O)cc1 | -2.13% | –
CN(C)CCOC(=O)C(c1ccccc1)C1(O)CCCC1 (configuration not stated) | -1.8% [at 3.08 µM] | –
O=C(NC1CCCC1)c1ccc(Br)s1 | inactive | –
O=C(NCCSc1ccccc1)c1ccco1 | 0.586% | –
COc1ccc(S(=O)(=O)NC(CC(=O)NCc2ccccc2OC)c2ccco2)cc1 (configuration not stated) | -1.17% | –
O=S(=O)(/C=C/c1ccccc1)NCCc1ccccn1 | -2.8% | –
CCN1C(=O)c2cccc3c(N)ccc1c23 | -1.28% | –
Cc1cn(COC/C=C/c2ccccc2)c(=O)[nH]c1=O | 1.28% | –
O=C(CN1C(=O)CSc2ncccc21)N1CCOCC1 | 0.57% | –
OCc1n[nH]c(CO)n1 | -3.47% | –
CCNS(=O)(=O)c1ccc(NC(=O)Nc2cccc(OC)c2)cc1 | 0.136% | –
Cc1ccccc1OCC(=O)Nc1ccc(N2CCN(C(=O)C(C)C)CC2)c(Cl)c1 | -0.753% | –
CCc1c(C)nc2cc(-c3cccs3)[nH]n2c1=O | 2.29% | –

SMILES | activity change, negative = inhibition | Potency
Cc1cc(N=CC2=C(O)CCCC2=O)no1 | 0.2% | –
COC(=O)c1ccc(CN(c2ccccc2OC)S(=O)(=O)c2cccs2)o1 | -0.914% | –
CC(=O)N(Cc1cccs1)C1CCOC(C)(C)C1 (configuration not stated) | -1.07% | –
Cc1c(S(=O)(=O)O)oc2c1C(=O)C(=O)c1c-2ccc2c1CCCC2(C)C | – | 31.6 µM (active)
COc1ccc(-c2oc3cc(OC)ccc3c2C(=O)c2ccc(C#N)cc2)cc1 | 0.239% | –
CC(=O)c1nc(N2C(=O)C3CC=C(C)CC3C2=O)sc1C (configuration not stated) | 0.509% | –
CCN(CC)CCNC(=O)Cn1cnc2sc(C)c(S(=O)(=O)N3CCOCC3)c2c1=O | -0.894% | –
CCOc1ccc(NC(=O)Nc2cc(C)ccc2OC)cc1 | -0.177% | –
c1ccc(-c2noc(-c3cccs3)n2)nc1 | -2.54% | –
O=C(CCC(=O)N1CCN(S(=O)(=O)c2ccccc2)CC1)NC1CCCc2ccccc21 (configuration not stated) | -0.237% | –
FC(F)(F)c1cc(-c2cccs2)nc(NCc2ccco2)n1 | -4.7% | –
COc1cccc([C@H]2Oc3ccc(OC)cc3/C(=N\OCC[C@@H]3C=C[C@H](OC(C)=O)[C@H](COC(C)=O)O3)[C@@H]2O)c1 | 1.43% [at 15.4 µM] | –
CCOC(=O)/C=c1\s/c(=C\c2ccccc2OC)c(=O)n1CC(=O)N1CCOCC1 | -0.845% | –
Cc1cc(C)cc(OCc2nnc(SCC(=O)OC3CCCCC3)o2)c1 | -1.6% | –
CCOc1ccc(OCC)c(NC(=O)CN(C)S(=O)(=O)c2cccc3nsnc23)c1 | 0.0132% | –
O=C(Nc1ccc(S(=O)(=O)N2CCCC2)cc1Cl)C1=COCCO1 | 0.643% | –
Cc1cnc(CNc2cc(-c3c(C)noc3C)ncn2)cn1 | -3.11% | –
CCSc1nc2c(c(=O)[nH]1)C(c1cccnc1)C(C(=O)OC(C)C)=C(C)N2 (configuration not stated) | -0.428% | –
CC1CN(C(=O)CN2C(=O)NC(C)(c3ccccc3)C2=O)CC(C)O1 (configuration not stated) | 1.73% | –
O=C1NC(c2ccncc2)Nc2sc3c(c21)CCCC3 (configuration not stated) | 1.19% | –
Cc1n[nH]c(C)c1S(=O)(=O)N1CCCC(C(=O)NCC2COc3ccccc3O2)C1 (configuration not stated) | -1.37% | –
O=C(c1cnccn1)N1CCC2(CCN(Cc3cc(C(F)(F)F)cc(C(F)(F)F)c3)CC2)CC1 | 0.461% | –
CCOc1ccccc1N(CC(=O)NC1CCCCC1)C(=O)CCCC(=O)Nc1ccccn1 | -1.87% | –

SMILES | activity change, negative = inhibition | Potency
Cc1ccc(C)c(N2CCN(S(=O)(=O)c3ccc4c(c3)oc(=O)n4C)CC2)c1 | 1.05% | –
Cn1cnc2c1c(=O)n(Cc1c(Cl)cccc1Cl)c(=O)n2C | 1.6% | –
CCOC(=O)CN1C(=O)C(O)(CC(=O)c2ccccn2)c2ccccc21 (configuration not stated) | -0.714% | –
CS(=O)(=O)c1ccc2nc(NC(=O)C3C4C=CC(C4)C3C(=O)O)sc2c1 (configuration not stated) | -1.62% | –
COCc1nc2ccccc2n1Cc1ccccc1Br | -0.882% | –
CCc1nc(Nc2ccc3nccnc3c2)c2oc3ccccc3c2n1 | 4.22% | –
Cc1ccc(S(=O)(=O)N2CCC(C(=O)N[C@@H](C)C(=O)NCCc3ccccc3)CC2)cc1 | -2.76% | –
CCCCOc1ccc(-c2nnc(-c3ccco3)o2)cc1 | 0.772% | –
COC(=O)c1ccc(C23CC4(C2)[C@H](CN(Cc2cccnc2)[C@@H]4c2ccccc2)C3c2ccc(Cl)nc2)cc1 (some centres not stated) | -1.12% | –
CCOc1cc(S(=O)(=O)NCc2ccc3c(c2)OCO3)ccc1F | 0.095% | –
CCn1ncc(Br)c1C(=O)Nc1cc(C)ccc1F | -0.796% | –
COc1cccc(CNC(=O)C2CCN(S(=O)(=O)c3cccc4cccnc34)CC2)c1 | -0.134% | –
COc1ccc2c(c1)C=CC1(O2)N(CCO)c2ccccc2C1(C)C (configuration not stated) | 7.47% | –
C(=C\c1ccccc1)/CSc1nnc(-c2cccnc2)n1Cc1ccco1 | -0.527% | –
CC(=O)Nc1ccc(S(=O)(=O)N2CCSCC2)cc1 | 0.335% | –
O=C(C(Cc1ccccc1)n1cccc1)N1CCN(C2CCCCC2)CC1 (configuration not stated) | 0.978% | –
O=C(O)C1CCN1C1CCCCC1 (configuration not stated) | -0.829% | –
CCOC(=O)C1=C(CNC2CCCCC2)NC(=O)NC1c1cc(C)ccc1C (configuration not stated) | 0.587% | –
COc1ccc(OC)c(CN2C(=O)CCC2(C)C(=O)NC2CCCCCC2)c1 (configuration not stated) | 0.0804% | –
Cn1c(N)c(C(=O)COC(=O)c2cc(C(F)(F)F)nc3c(C(F)(F)F)cccc23)c(=O)n(C)c1=O | -3.55% | –
CCC(=O)c1ccc(OCC(O)CN2CCN(c3cccc(C(F)(F)F)c3)CC2)cc1 (configuration not stated) | -3.1% | –
